Laboratory results reported in PubChem BioAssay AID624330 (Southern Research Specialized Biocontainment Screening …, 2012).
The campaign covered roughly 340,000 compounds. About 2,100 (0.62%) were called active.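 Rule for the calls: active = first-screen hits whose inhibition reached a set limit at any dose in the follow-up dose series; inconclusive = inhibition above the set first-screen limit but never retested; inactive = the rest.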 The list is a sample of the results. Entries with a potency or affinity are not part of this list.

target: Rac GTPase-activating protein 1 (Homo sapiens) (UniProt Q9H0H5); assay: blockers of MgcRacGAP-driven Rac1 GTP hydrolysis – biochemical, ADP Hunter fluorescence, primary and confirmatory, confirmation (AID 624330); settings: MgcRacGAP-stimulated Rac1 GTP hydrolysis, at 30 µM, active compounds read high, GST-tagged Rac1 F28L mutant substrate;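 note: fluorescence reports GDP produced by GAP-driven GTP hydrolysis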
Sequence (Q9H0H5 whole entry, looked up): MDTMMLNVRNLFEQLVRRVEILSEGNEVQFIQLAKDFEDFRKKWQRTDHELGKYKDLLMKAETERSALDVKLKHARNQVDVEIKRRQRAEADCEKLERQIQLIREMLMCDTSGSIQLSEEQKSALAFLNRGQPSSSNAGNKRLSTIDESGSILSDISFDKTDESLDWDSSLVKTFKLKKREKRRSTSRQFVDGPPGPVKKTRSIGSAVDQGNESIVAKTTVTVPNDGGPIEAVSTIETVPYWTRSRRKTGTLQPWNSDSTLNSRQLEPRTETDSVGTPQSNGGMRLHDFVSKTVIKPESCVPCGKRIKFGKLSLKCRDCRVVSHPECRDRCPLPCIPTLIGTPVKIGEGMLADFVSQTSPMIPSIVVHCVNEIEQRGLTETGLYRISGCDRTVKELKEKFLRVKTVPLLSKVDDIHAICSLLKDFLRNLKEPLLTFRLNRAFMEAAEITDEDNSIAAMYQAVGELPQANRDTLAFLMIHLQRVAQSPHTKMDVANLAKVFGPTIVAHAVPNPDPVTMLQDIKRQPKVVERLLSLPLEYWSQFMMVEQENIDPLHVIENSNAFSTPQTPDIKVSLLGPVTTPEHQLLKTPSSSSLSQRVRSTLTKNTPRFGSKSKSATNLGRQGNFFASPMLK

inhibition, inactive:
Cc1ccc(OCCC(=O)OCC(=O)NC(=O)NCc2ccccc2)cc1 3.66%, Cc1nnc(C)n1/N=C/c1ccc(O)cc1 13%, CCN=c1scc(C)n1/N=C/c1ccsc1 25.8%, Cc1ccc(CN2CCN(/N=C/c3ccc(O)c(O)c3)CC2)cc1 31.8%, CN=c1scc(-c2cccs2)n1/N=C/c1ccccc1O 23.1%, CN=c1scc(C)n1/N=C/c1ccc(O)c(O)c1O -36.1%, CN=c1scc(C)n1/N=C/c1ccc2c(c1)OCO2 18.6%, Cn1nnnc1SCCNCc1cccnc1 -1.39%, COC(=O)c1ccc(NC(=O)C(=O)N2CCN(C(=S)Nc3cccc(OC)c3)CC2)cc1 7.83%, Cc1ccc(C)c(C(=O)C(C)Sc2nc3nn(-c4ccccc4)c(=O)c-3c3n2CCCCC3)c1 (stereo not drawn) -2.59%, Cc1ccc2nsnc2c1NC(=O)COc1ccccc1F 11.1%, CC(=O)c1ccc(NC(=S)NC(=O)/C=C/c2ccco2)cc1 21.8%, O=C(O)CCCCCNC(=O)/C=C/c1ccco1 5.1%, O=C(/C=C/c1ccco1)NCCc1ccccc1 6.75%, O=C(/C=C/c1ccco1)NC(=S)Nc1ccccc1 10.7%, COc1ccccc1OCC(=O)Nc1cc(C(F)(F)F)ccc1-n1cncn1 0.07%, COc1cccc(C#Cc2c(C=O)n(C)c3ccccc23)c1 8.82%, Cc1cn(CC(=O)NCc2ccc(N(C)C)cc2)c(=O)[nH]c1=O 11.4%, CCOc1ccc(CNC(=O)c2ccc3c(c2)N(CC)CCS3)cc1 14%, O=C(O)c1ccccc1Nc1cccc(C(F)(F)F)c1 8.9%, Nc1ccc(Nc2ccccc2N)cc1 24.3%, Nc1cccc(Nc2ccccc2)c1 8.97%, Nc1cc(C(=O)O)ccc1Nc1ccccc1 25.7%, Nc1cc(C(F)(F)F)ccc1Nc1ccccc1 6.27%, c1ccc(Nc2cccc3c(Nc4ccccc4)cccc23)cc1 8.14%, CCOc1cc(N2CCOCC2)c(OCC)cc1NC(=O)COC(=O)c1ccc(Cl)nc1 1.55%, O=C(Nc1cccc(-c2csc(Nc3ccc(Cl)cc3)n2)c1)c1ccccc1 2.45%, N#Cc1c(-c2ccccc2)cc(C2CC2)nc1SCC(=O)O 12.8%, COc1cccc(/C=N/Nc2nn3cnnc3c3ccccc23)c1O 7.65%, Oc1cccc(/C=N/Nc2nn3cnnc3c3ccccc23)c1 24.6%, COc1ccc(OC)c(/C=N/Nc2nncn2/N=C/c2cc(OC)ccc2OC)c1 6.03%, COc1cc(/C=N\Nc2nncn2N)ccc1OC(C)=O -4.26%, COc1cccc(/C=N/Nc2nn3cnnc3c3ccccc23)c1 19.3%, COc1ccc(/C=N/Nc2nn3cnnc3c3ccccc23)cc1 13.1%, CC(C)Cn1c(=O)c(-[n+]2ccccc2)c([O-])c2ccccc21 12.6%, O=C(OCc1ccccc1)N1CCC2CC1c1cc(Cl)ccc12 (stereo not drawn) 2.05%, Cc1nn(-c2ncc(C(F)(F)F)cc2Cl)c(=O)n1-c1ccccc1Cl 5.45%, CCCS(=O)(=O)NCc1cn2cccc(C)c2n1 4.87%, CC(=O)N1CCN(c2ccc([N+](=O)[O-])c(NCC3CCCO3)c2)CC1 (stereo not drawn) 7.45%, COc1cc(C(=O)OCn2nnc3ccccc3c2=O)cc(OC)c1OC 5.8%, COc1ccc(NC(=O)c2noc3c2CCC3)cc1 14.6%, COc1ccc(C2C3=C(CC(C)(C)CC3=O)Oc3ncn4nc(-c5cccnc5)nc4c32)cc1 (stereo not drawn) 1.38%, O=C(CCCc1c[nH]c2ccccc12)N[C@@H](Cc1c[nH]c2ccccc12)C(=O)O 9.15%, COc1cccc(CNC(=O)C2CCCN(S(C)(=O)=O)C2)c1 (stereo not drawn) -2.27%, CC(C)(C)c1nc2ccc(NS(=O)(=O)c3ccc(F)c(F)c3F)cc2[nH]1 -2.67%, CS(=O)(=O)Nc1ccc(C(=O)Nc2ccccc2Sc2ccccc2)cc1 9.8%, Cc1nc(CN(C)Cc2nc(Cc3cccc(F)c3)no2)cs1 5.6%, O=S(=O)(NC(=NC1CCCCC1)c1ccccc1)c1ccccc1 4.1%, Cc1ccc(NC2CCCN(C(=O)CCc3cn[nH]c3)C2)cc1C (stereo not drawn) 14.1%, O=C(CCc1ccccc1)N1CCCC(Nc2ccc(F)cc2)C1 (stereo not drawn) 5.33%, CC(C)c1ccc(NC2CCCN(C(=O)CCc3cn[nH]c3)C2)cc1 (stereo not drawn) 11.8%, COc1ccc(CCC(=O)N2CCCC(Nc3ccccc3)C2)cc1OC (stereo not drawn) 3.2%, COc1ccc(NC2CCCN(C(=O)CCc3cccc(Cl)c3)C2)cc1 (stereo not drawn) -4.43%, Cc1ccc(NC2CCCN(C(=O)CCc3scnc3C)C2)cc1C (stereo not drawn) 10.7%, Cc1ncsc1CCC(=O)N1CCCC(Nc2ccc(C(C)C)cc2)C1 (stereo not drawn) 5.76%, COc1ccc(CCC(=O)N2CCCC(Nc3ccc(OC)cc3)C2)cc1 (stereo not drawn) -28.9%, Cc1ccc(NC(=O)C2CCCN(C(=O)NCc3ccccc3)C2)c(C)c1 (stereo not drawn) 5.67%, CCOC(=O)CCCn1c(C)nc(=O)c(-c2ccccc2)c1C -2.8%, CCCCCCC(=O)OCC(=O)c1ccc2c(c1)NC(=O)CO2 4%, COc1ccccc1NC(=S)N(CCN(C)C)C(C)c1ccncc1 (stereo not drawn) 4.01%, O=S1(=O)N[C@@H](CC2CCCCC2)COc2cc(Br)ccc21 6.23%, COCC(=O)Nc1cc(C)cn(Cc2cccc(C(F)(F)F)c2)c1=O 3.75%, COc1ccc(CCNC(=O)c2[nH]c(C)c(C(C)=O)c2C)cc1 2.68%, CN(c1ccccc1)S(=O)(=O)c1cccc(NC(=O)CSc2ncn[nH]2)c1 5.76%, Cc1cc(Cl)ccc1OCC(=O)NCc1ccncc1 5.06%, COc1ccc(OC)c(C(=O)N2CCCC(Nc3ccc(F)cc3)C2)c1 (stereo not drawn) 12.4%, COc1ccc(NC2CCCN(C(=O)c3ccc(OC)cc3OC)C2)cc1 (stereo not drawn) -1.47%, CC(C)c1ccc(NC2CCCN(C(=O)c3ccccc3-c3ncc[nH]3)C2)cc1 (stereo not drawn) 8.99%, O=C(c1ccccc1-c1ncc[nH]1)N1CCCC(Nc2ccc(F)cc2)C1 (stereo not drawn) 2.49%, CC1CN(C(=O)CCNC(=O)c2ccc(Br)cc2)CC(C)O1 (stereo not drawn) 3.26%, Cc1ccc(OCC(=O)O)c(-n2nc3ccccc3n2)c1 9.25%, Nn1c(-c2cccc(O)c2)nnc1-c1cccc(O)c1 -0.05%, CC(C)CC(=O)NC(=S)Nc1ccc(N2CCN(C(=O)c3cccs3)CC2)cc1 9.14%, COc1cccc(NC(=O)CNCc2ccccc2)c1 1.69%, COc1ccc(CCNCC(=O)Nc2ccc(OC(F)(F)F)cc2)cc1OC 28.8%, COc1ccc(CNCC(=O)Nc2cccc(S(N)(=O)=O)c2)cc1 24.6%, COC(=O)c1ccc(CNCC(=O)Nc2ccc(C(=O)OC)cc2)cc1 -0.29%, CN1CCN(NS(=O)(=O)c2ccc(Cl)s2)CC1 13.4%, CCn1c(SCC(=O)OCc2ccccc2)nc2c1c(=O)n(C)c(=O)n2C -1.89%, CC(=O)Nc1ccc(NC(=O)c2nccnc2C(=O)O)cn1 2.3%, O=C(C(c1ccccc1)C(O)(c1ccccc1)c1ccccc1)N1CCOCC1 (stereo not drawn) -4.45%, CCNC(=S)N(CCc1c(C)[nH]c2ccccc12)Cc1cc(OC)c(OC)c(OC)c1 13.9%, O=C(CSC1=N/C(=C/c2ccc(Cl)c(Cl)c2)C(=O)N1c1ccccc1F)NC1CC1 6.1%, CN(C(=O)COC(=O)COc1ccc2ccccc2c1)c1ccccc1 5.73%, COc1ccc(OC)c(S(=O)(=O)N2CCC(C(=O)N(C)Cc3ccccc3)CC2)c1 13.1%, O=C(O)CCCn1c(=O)[nH]c2ccccc2c1=O 4.27%, CCC(C)n1c(=S)[nH]c2ccccc2c1=O (stereo not drawn) 5.28%, CC1CCN(CCCn2c(=S)[nH]c3c(sc4ccc([N+](=O)[O-])cc43)c2=O)CC1 17.7%, CCC(C)n1c(SCc2ccc([N+](=O)[O-])cc2)nc2ccsc2c1=O (stereo not drawn) 2.36%, COc1cccc(-c2cc3nc(C)cc(N4CCN(C(=O)c5ccoc5)CC4)n3n2)c1 13.9%, CCOc1ccc(/C=C(\C#N)C(=O)Nc2ccccn2)cc1 -0.14%, CCc1noc(C)c1C(=O)N1CCCC(N2CCN(c3cccc(Cl)c3)CC2)C1 (stereo not drawn) 8.33%, C/C(=N\Nc1ccc([N+](=O)[O-])cc1)c1ccc(C#N)cc1 -4.19%, C/C(=N\Nc1ccc([N+](=O)[O-])cc1)c1cccc(N)c1 1.82%, O=C(NCc1ccc(F)cc1)C1CCC(=O)N1C1CCCCC1 (stereo not drawn) -0.47%, COc1ccc(OC(=O)OCc2ccccc2)cc1 11.7%, COc1cc2c(cc1CNC[C@H]1O[C@@H](n3ccc(N)nc3=O)[C@H](O)[C@@H]1O)OCO2 6.09%, Cc1cc(CNC[C@H]2O[C@@H](n3ccc(N)nc3=O)[C@H](O)[C@@H]2O)no1 9.68%
